In PubChem BioAssay (EPA / NIEHS) one finds outcome and AC50 data, which are given here for eight compounds.

Molecules are shown by their SMILES. Active and inactive are the calls of the source. How the source made its calls: active means hit-call score of the fitted dose curve at least 0.9, where 1 is the maximum; inactive means score below 0.9.

Test [1] in a line: ATG_GRE_CIS: Attagene CIS-FACTORIAL HepG2 Assay for human Glucocorticoid Response Elements (GRE) (AID 2282947). The following applies: HepG2 GRE cis-reporter, Attagene multiplex mRNA; actives raise or lower the signal. The method, boiled down:
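Fluorescence intensity of reporter-specific cDNA fragments, separated by capillary electrophoresis, provides the signal. Constructs carry cis-regulating promoters in transiently transfected HepG2 liver cells; 24 h incubation; fitting is bidirectional against DMSO.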

Test [2] is described as follows: ATG_ISRE_CIS: Attagene CIS-FACTORIAL HepG2 Assay for human Interferon Regulatory Factor 1 (IRF1) binding to an Interferon-Stimulated Response Element (ISRE) (AID 2282948). The following applies: HepG2 ISRE cis-reporter (Attagene), mRNA transcription readout; actives raise or lower the signal. The method, boiled down: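 Signal reflects induction or loss of ISRE-linked reporter mRNA in transiently transfected HepG2 cells after a 24 h treatment, detected by fluorescent RT-PCR fragments on capillary electrophoresis and normalised to DMSO.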

Test [3] can be described thus: ATG_M_32_CIS: Attagene CIS-FACTORIAL HepG2 Assay for M32 Transcription Factor (Internal Marker) (AID 2282949).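 Further: background control marker of the multiplexed CIS panel rather than a real target.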 The following applies: HepG2 Attagene cis-factorial M32 reporter, mRNA; actives raise or lower the signal. The procedure, abridged:
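HepG2 human liver cells transiently transfected with cis-promoter-driven multiple reporter transcription units, dosed 24 h. Reporter mRNA quantified by RT-PCR, FAM-labelled primer extension, HpaI digest and capillary electrophoresis; bidirectional fit versus DMSO baseline.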

A short description of test [4]: ATG_M_06_CIS: Attagene CIS-FACTORIAL HepG2 Assay for M06 Transcription Factor (Internal Marker) (AID 2282950). The following applies: HepG2 Attagene CIS-FACTORIAL M06 internal marker reporter; actives raise or lower the signal. The method, boiled down:
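HepG2 liver cells, 24 h exposure. Reporter transcripts from transfected cis-element constructs quantified by RT-PCR/capillary electrophoresis fluorescence. Bidirectional curve fit against DMSO.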

Test [5] addresses Hypoxia-inducible factor 1-alpha (Homo sapiens) (UniProt Q16665). The test is described as follows: ATG_HIF1a_CIS: Attagene CIS-FACTORIAL HepG2 Assay for human Hypoxia Inducible Factor 1 (HIF1A) (AID 2282951). To be noted: HepG2 Attagene cis-factorial HIF1a reporter transcription; actives raise or lower the signal. The method, boiled down:
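Dosed 24 h, transfected HepG2 cells yielded total RNA whose reporter transcripts were RT-PCR-amplified and sized by capillary electrophoresis using fluorescent labelling; DMSO defined baseline, with gain and loss of signal both fitted.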

Test [6] deals with Hepatocyte nuclear factor 6 (Homo sapiens) (UniProt Q9UBC0). The test is described as follows: ATG_HNF6_CIS: Attagene CIS-FACTORIAL HepG2 Assay for human Hepatocyte Nuclear Factor 6 (HNF6) (AID 2282952). To be noted: HepG2 Attagene cis-factorial HNF6 reporter transcription; actives raise or lower the signal. The procedure, abridged: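 Activity values derive from bidirectional fitting against DMSO of reporter mRNA levels, measured by capillary electrophoresis of labelled RT-PCR products from HepG2 cells exposed 24 h.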

Test [7] concerns the target Heat shock factor protein 1 (Homo sapiens) (UniProt Q00613). The test is described as follows: ATG_HSE_CIS: Attagene CIS-FACTORIAL HepG2 Assay for human Heat Shock Transcription Factor 1 (HSE) (AID 2282953). The following applies: HepG2 HSE cis-reporter, Attagene RNA transcription; actives raise or lower the signal. The method, boiled down: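 Endogenous transcription factor activity captured via cis-promoter reporter units transfected into HepG2; treatment lasted 24 h. Fluorescence intensity of reporter fragments analysed with bidirectional curve fitting, DMSO baseline.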

Test [8] is described as follows: ATG_MRE_CIS: Attagene CIS-FACTORIAL HepG2 Assay for human Metal Responsive Element (MRE) (AID 2282954). To be noted: HepG2 MRE cis-reporter transcription, Attagene multiplex; actives raise or lower the signal. The method, boiled down:
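Measured here is mRNA induction from an MRE cis-element reporter in HepG2 after 24 h, quantified by fluorescence of labelled RT-PCR products on capillary electrophoresis; gain- and loss-of-signal fits use DMSO as baseline.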

A short description of test [9]: ATG_PBREM_CIS: Attagene CIS-FACTORIAL HepG2 Assay for human Phenobarbital-responsive Enhancer Module (PBREM) (AID 2282955). The following applies: HepG2 PBREM cis-reporter, Attagene multiplexed transcription; actives raise or lower the signal. The method, boiled down:
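Transfected liver-derived HepG2 cells exposed 24 h; PBREM reporter transcript quantified via RT-PCR and capillary electrophoresis, with activity in either direction referenced to DMSO.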

The target of test [10] is Paired box protein Pax-6 (Homo sapiens) (UniProt P26367). The test is described as follows: ATG_Pax6_CIS: Attagene CIS-FACTORIAL HepG2 Assay for human Paired Box 6 (PAX6) (AID 2282956). The following applies: HepG2 CIS-FACTORIAL PAX6 reporter transcription, RNA readout; actives raise or lower the signal. The method, boiled down: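 Values derive from bidirectional curve fitting of reporter mRNA signal relative to DMSO. HepG2 cells bearing transfected cis-regulated MRTUs were exposed for 24 h; transcripts were read by RT-PCR and capillary electrophoresis.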

A short description of test [11]: ATG_PXRE_CIS: Attagene CIS-FACTORIAL HepG2 Assay for human Pregnane X Receptor Element (PXRE) (AID 2282957). To be noted: HepG2 Attagene CIS-FACTORIAL PXRE reporter, mRNA; actives raise or lower the signal. The method, boiled down: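 Fluorescent capillary electrophoresis of amplified reporter cDNA gave the signal, collected 24 h after dosing HepG2 cells that held transfected cis-element reporter constructs.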

A short description of test [12]: ATG_RORE_CIS: Attagene CIS-FACTORIAL HepG2 Assay for human RAR-related Orphan Receptor Element (RORE) (AID 2282959). To be noted: HepG2 Attagene cis-factorial RORE reporter, mRNA; actives raise or lower the signal. The method, boiled down: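 Transiently transfected HepG2 reporter cells were treated 24 h. Reporter transcripts were detected by RT-PCR and capillary electrophoresis, with bidirectional fitting against DMSO.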

Test [13] is described as follows: ATG_Sox_CIS: Attagene CIS-FACTORIAL HepG2 Assay for human SRY-box transcription factor (SOX) (AID 2282960). To be noted: HepG2 Attagene cis-factorial SOX reporter, mRNA; actives raise or lower the signal. The method, boiled down:
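Gain- or loss-of-signal endpoint, fitted bidirectionally with DMSO as negative control. Based on reporter mRNA from transfected HepG2 cells harvested 24 h post-treatment and quantified via RT-PCR and capillary electrophoresis.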

Test [14] addresses Transcription factor Sp1 (Homo sapiens) (UniProt P08047). The test is described as follows: ATG_Sp1_CIS: Attagene CIS-FACTORIAL HepG2 Assay for human Specificity Protein 1 (Sp1) (AID 2282961). The following applies: HepG2 Sp1 cis-reporter transcription, actives raise or lower the signal. The procedure, abridged: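 Endpoint reflects endogenous Sp1 transcriptional activity, not an exogenous fusion protein: HepG2 cells with transfected cis-regulated reporters, 24 h dosing, RT-PCR/capillary electrophoresis mRNA read-out, DMSO-normalised bidirectional fit.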

Test [15] in a line: ATG_SREBP_CIS: Attagene CIS-FACTORIAL HepG2 Assay for human Sterol Regulatory Element Binding (SREBP) (AID 2282962). The following applies: HepG2 Attagene cis-factorial SREBP reporter, mRNA; actives raise or lower the signal. The procedure, abridged: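 Values derive from bidirectional curve fitting with DMSO as baseline. The underlying measurement is reporter mRNA from cis-element-regulated units in transiently transfected HepG2, quantified by RT-PCR and capillary electrophoresis after 24 h exposure.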

The target in test [16] is Signal transducer and activator of transcription 3 (Homo sapiens) (UniProt P40763). The test is described as follows: ATG_STAT3_CIS: Attagene CIS-FACTORIAL HepG2 Assay for human Signal Transducer and Activator of Transcription 3 (STAT3) (AID 2282963). To be noted: HepG2, Attagene cis-factorial STAT3 reporter transcription; actives raise or lower the signal. The procedure, abridged:
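Fluorescence intensity of 6-FAM-labelled reporter fragments, separated by capillary electrophoresis after RT-PCR, gave the signal. Cells were HepG2 transfected with cis-element reporter units and treated 24 h; fitting was bidirectional relative to DMSO.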

Test [17] in a line: ATG_TA_CIS: Attagene CIS-FACTORIAL HepG2 Assay for human TA Basal Promoter (AID 2282964). The following applies: HepG2 Attagene CIS-factorial TA basal promoter reporter; actives raise or lower the signal. The procedure, abridged: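 Fluorescence from labelled RT-PCR reporter fragments, separated by capillary electrophoresis, gives the signal. Cells: HepG2 transiently carrying multiple reporter units, 24 h chemical dosing. Gain or loss relative to DMSO.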

Test [18] is described as follows: ATG_TCF_b_cat_CIS: Attagene CIS-FACTORIAL HepG2 Assay for human T-Cell-Factor with beta-catenin (TCF/b-cat) (AID 2282965). The following applies: HepG2 TCF/beta-catenin cis-reporter transcription, actives raise or lower the signal. The method, boiled down:
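HepG2 cells transiently transfected with cis-promoter-driven multiplexed reporter units; reporter mRNA measured 24 h after dosing by RT-PCR, FAM labelling, HpaI digestion and capillary electrophoresis. Bidirectional fitting relative to DMSO baseline.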

Test [19] addresses Bile acid receptor (Homo sapiens) (UniProt Q96RI1). The test is described as follows: ATG_IR1_CIS: Attagene CIS-FACTORIAL HepG2 Assay for human Nuclear Receptor Subfamily 1 Group H Member 4 (NR1H4), IR1 submotif (AID 2282946). The following applies: IR1 reporter transcription, actives raise or lower the signal. The procedure, abridged: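 Fluorescence of capillary-separated, HpaI-digested RT-PCR reporter products gave IR1-element mRNA induction in HepG2 cells 24 h after dosing. Endogenous transcription factors drove the cis-regulated reporters; activity was fitted bidirectionally against DMSO.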

The nature of test [20]: ATG_PPRE_CIS: Attagene CIS-FACTORIAL HepG2 Assay for human Peroxisome Proliferator-activated Response Element (PPRE) (AID 2282958). To be noted: HepG2 PPRE cis-element reporter, Attagene transcription factor profiling; actives raise or lower the signal. The method, boiled down:
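Measured endpoint: PPRE-controlled reporter mRNA, detected by RT-PCR and capillary electrophoresis fluorescence, from transiently transfected HepG2 cells 24 h after dosing. Curves fitted in both directions using DMSO baseline.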

Heat shock factor protein 1 (Homo sapiens), sequence (Q00613 whole entry, looked up, the tested form may be a part): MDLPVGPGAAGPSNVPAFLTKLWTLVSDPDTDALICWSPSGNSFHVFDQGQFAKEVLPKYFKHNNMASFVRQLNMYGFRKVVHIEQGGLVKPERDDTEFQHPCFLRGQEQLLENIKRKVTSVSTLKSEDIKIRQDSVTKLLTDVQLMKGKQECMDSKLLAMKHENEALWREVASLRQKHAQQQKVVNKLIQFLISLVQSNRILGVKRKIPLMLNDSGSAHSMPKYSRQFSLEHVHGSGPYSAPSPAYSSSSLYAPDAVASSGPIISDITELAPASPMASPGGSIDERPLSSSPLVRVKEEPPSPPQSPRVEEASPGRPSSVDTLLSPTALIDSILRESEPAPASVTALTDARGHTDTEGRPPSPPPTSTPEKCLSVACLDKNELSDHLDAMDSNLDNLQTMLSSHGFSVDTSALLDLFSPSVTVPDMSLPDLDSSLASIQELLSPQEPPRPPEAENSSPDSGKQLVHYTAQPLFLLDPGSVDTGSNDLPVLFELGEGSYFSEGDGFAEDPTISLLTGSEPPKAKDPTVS
Signal transducer and activator of transcription 3 (Homo sapiens), sequence (P40763 whole entry, looked up, the tested form may be a part): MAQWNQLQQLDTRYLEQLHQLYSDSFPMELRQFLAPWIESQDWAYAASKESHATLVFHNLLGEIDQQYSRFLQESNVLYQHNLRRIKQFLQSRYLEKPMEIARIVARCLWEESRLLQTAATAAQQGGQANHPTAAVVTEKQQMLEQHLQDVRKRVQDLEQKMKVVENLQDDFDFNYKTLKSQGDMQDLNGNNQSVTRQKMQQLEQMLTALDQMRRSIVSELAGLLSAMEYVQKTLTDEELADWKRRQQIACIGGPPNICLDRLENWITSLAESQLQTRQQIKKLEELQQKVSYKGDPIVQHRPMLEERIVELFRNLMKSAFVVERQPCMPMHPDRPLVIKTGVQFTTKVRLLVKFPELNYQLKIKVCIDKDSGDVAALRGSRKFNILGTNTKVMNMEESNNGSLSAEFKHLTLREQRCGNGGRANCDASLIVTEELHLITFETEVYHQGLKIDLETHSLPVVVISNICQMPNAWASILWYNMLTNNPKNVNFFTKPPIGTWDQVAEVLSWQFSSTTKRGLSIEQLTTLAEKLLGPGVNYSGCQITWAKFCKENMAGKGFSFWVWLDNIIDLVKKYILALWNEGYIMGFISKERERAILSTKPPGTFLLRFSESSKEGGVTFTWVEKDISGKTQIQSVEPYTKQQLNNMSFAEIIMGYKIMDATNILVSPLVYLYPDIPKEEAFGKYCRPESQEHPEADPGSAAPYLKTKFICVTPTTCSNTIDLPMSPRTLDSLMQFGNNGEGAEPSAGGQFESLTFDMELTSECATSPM
Hypoxia-inducible factor 1-alpha (Homo sapiens), sequence (Q16665 whole entry, looked up): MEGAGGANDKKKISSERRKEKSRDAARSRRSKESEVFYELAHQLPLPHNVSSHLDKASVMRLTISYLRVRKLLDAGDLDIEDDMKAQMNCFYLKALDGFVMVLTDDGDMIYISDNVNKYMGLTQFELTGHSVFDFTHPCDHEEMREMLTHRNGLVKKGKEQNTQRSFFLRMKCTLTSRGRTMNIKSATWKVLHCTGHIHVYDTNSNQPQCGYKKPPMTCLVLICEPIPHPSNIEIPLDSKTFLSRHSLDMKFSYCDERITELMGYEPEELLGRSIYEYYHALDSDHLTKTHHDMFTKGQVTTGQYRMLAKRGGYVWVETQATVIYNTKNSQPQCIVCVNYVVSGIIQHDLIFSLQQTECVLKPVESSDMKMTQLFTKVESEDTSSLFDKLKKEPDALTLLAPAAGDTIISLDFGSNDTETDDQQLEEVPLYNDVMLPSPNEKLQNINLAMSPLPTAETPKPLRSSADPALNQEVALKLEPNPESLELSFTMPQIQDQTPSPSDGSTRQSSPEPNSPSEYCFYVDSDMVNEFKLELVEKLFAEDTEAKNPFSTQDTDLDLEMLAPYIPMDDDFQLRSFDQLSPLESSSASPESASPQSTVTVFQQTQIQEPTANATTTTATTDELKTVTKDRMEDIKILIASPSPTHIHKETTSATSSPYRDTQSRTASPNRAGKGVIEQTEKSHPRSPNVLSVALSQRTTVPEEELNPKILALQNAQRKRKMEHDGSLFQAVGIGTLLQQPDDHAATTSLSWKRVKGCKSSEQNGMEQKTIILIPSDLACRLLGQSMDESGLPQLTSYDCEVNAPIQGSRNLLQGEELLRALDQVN
Transcription factor Sp1 (Homo sapiens), sequence (P08047 whole entry, looked up, the tested form may be a part): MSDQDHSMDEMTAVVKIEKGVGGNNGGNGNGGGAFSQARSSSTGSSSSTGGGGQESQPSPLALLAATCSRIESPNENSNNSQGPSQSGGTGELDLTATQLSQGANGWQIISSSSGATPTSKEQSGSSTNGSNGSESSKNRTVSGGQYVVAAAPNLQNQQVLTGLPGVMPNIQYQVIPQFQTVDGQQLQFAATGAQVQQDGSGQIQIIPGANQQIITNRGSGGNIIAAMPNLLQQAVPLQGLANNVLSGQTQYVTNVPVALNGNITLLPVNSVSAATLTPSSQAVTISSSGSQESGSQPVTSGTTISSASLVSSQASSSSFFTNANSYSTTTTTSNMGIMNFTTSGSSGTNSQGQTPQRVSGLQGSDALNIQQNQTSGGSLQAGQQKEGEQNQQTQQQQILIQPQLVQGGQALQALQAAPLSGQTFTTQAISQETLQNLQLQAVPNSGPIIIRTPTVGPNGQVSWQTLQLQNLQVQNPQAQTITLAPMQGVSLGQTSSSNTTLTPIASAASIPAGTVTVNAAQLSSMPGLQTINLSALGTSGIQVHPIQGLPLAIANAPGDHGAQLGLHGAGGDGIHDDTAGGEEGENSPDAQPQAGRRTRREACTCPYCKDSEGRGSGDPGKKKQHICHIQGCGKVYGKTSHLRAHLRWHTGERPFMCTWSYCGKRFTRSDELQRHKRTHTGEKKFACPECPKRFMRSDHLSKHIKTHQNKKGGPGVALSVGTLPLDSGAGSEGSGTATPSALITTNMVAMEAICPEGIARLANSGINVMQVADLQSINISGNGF
Hepatocyte nuclear factor 6 (Homo sapiens), sequence (Q9UBC0 whole entry, looked up): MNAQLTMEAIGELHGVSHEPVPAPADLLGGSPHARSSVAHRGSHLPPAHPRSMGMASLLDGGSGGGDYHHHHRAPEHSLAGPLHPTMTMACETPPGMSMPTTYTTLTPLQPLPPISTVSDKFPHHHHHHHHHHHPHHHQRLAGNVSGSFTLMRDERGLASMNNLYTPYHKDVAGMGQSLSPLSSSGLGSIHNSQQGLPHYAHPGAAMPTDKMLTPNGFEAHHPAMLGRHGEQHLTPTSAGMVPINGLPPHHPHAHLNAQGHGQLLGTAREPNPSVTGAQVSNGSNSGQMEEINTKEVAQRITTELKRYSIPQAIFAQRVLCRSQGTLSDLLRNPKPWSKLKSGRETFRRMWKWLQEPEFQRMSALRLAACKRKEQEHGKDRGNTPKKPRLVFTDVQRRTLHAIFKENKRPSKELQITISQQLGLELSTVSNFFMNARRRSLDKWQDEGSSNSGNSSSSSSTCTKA
Paired box protein Pax-6 (Homo sapiens), sequence (P26367 whole entry, looked up): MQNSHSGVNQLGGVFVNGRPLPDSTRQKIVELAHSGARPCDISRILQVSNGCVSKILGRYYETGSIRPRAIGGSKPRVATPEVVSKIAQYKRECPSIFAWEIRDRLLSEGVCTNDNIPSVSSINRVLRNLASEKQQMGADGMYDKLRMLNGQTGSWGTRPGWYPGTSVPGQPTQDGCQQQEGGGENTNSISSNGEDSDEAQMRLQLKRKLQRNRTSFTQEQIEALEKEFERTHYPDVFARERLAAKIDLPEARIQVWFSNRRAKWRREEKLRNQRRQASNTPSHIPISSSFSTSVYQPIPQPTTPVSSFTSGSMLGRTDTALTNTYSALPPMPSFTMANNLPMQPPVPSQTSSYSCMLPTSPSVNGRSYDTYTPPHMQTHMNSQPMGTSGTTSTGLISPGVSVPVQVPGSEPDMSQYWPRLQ
Bile acid receptor (Homo sapiens), sequence (Q96RI1 whole entry, looked up): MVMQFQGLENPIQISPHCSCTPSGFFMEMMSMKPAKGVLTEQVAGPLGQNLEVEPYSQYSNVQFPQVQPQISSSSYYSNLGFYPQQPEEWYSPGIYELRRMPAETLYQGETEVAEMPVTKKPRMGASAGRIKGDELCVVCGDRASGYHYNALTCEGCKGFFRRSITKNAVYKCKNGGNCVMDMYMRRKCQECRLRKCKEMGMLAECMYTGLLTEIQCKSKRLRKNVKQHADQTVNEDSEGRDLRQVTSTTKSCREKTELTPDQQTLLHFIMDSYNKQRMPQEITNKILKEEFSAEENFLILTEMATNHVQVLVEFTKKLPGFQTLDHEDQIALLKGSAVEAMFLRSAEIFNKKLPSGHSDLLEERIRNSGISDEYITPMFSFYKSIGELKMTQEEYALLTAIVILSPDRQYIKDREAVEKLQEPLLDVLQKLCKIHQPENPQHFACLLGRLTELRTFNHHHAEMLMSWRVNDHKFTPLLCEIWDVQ

`CC(C)OCCO`: the outcome in test [1], in test [2], in test [3], in [4], in test [5] and in test [6] was inactive. In addition, the compound was classed as inactive in test [7], in test [8], in [9], in test [10], in test [11] and in [12]. In addition, the result in [13], in test [14], in test [15], in test [16], in test [17] and in test [18] was inactive.

`OCc1cccc(Oc2ccccc2)c1`: the outcome in test [19], in test [2], in [4], in [5], in test [6] and in [7] was inactive. For the same compound, the outcome in test [8], in test [9], in test [10], in test [20], in test [13] and in [14] was inactive. Besides, the compound was called inactive in [15] and in test [16]. The AC50 in test [11] is 27.4 µM (active).

As to `CCC(=O)O[C@@H]1C[C@H]2CC[C@]1(C)C2(C)C`, the compound was called inactive in test [1], in test [2], in [3], in test [4], in [5] and in test [6]. For the same compound, the result in test [7], in [8], in [9], in test [10], in test [11] and in [20] was inactive. In addition, the compound was called inactive in test [13], in test [14], in test [15], in test [16], in test [17] and in test [18].

On to `C=Cc1ccc(C)cc1`, for which the call in [1], in [2], in test [3], in test [4], in [5] and in test [6] was inactive. Moreover, the outcome in test [7], in test [8], in [9], in [10], in [20] and in test [14] was inactive. For the same compound, the compound was called inactive in [15], in test [16] and in test [18]. Moreover, the AC50 in [11] is 36.9 µM (active).

`CN(C)CCOc1ccc(/C(=C(/CCCl)c2ccccc2)c2ccccc2)cc1`: the call in test [1], in [2], in test [3], in test [4], in test [5] and in [6] was inactive. Further, the outcome in [7], in test [8], in [9], in [10], in [20] and in test [12] was inactive. Moreover, the compound was called inactive in test [13], in test [14], in [15], in test [16] and in [18]. The AC50 in [11] is 1.18 µM (active).

For `CCOc1ccc(NC(=O)CC(C)=O)cc1`, the call in test [1], in test [2], in test [3], in test [4], in test [6] and in test [7] was inactive. Moreover, the compound was called inactive in test [8], in test [9], in [10], in test [11], in test [12] and in test [13]. Moreover, the call in test [16], in test [17] and in test [18] was inactive. In test [5], the AC50 was 30.4 µM (active).

On to `COC(=O)c1ccc([N+](=O)[O-])cc1`, for which the result in [1], in test [2], in test [3], in test [4], in [5] and in test [6] was inactive. Further, the outcome in [7], in [8], in test [9], in [10], in test [11] and in test [20] was inactive. Also, the call in test [13], in test [14], in [15], in [16] and in test [17] was inactive.

For `CC(O)C1CCCCC1` (stereo unspecified), the compound was called inactive in test [1], in test [2], in test [3], in test [4], in test [5] and in test [6]. Further, the result in test [7], in [8], in test [9], in test [10], in test [11] and in test [20] was inactive. Besides, the call in test [12], in test [13], in test [14], in [15], in test [16] and in [17] was inactive.
